Most compounds without a hit are left out; they make up all but 6.6% or so of the library.
Autofluor counter: compound fluorescence in toxin protease inhibitor counterscreen; compound autofluorescence counterscreen, microsphere flow cytometry; active compounds read high; fluorescence intensity (no concentration beside the values); 360,000 tested, 3.1% active; AID 624483; in the data active means fluorescence intensity above about 16000; inconclusive means no clear call, values can overlap the other calls
BoNT A protease: inhibitors of Botulinum neurotoxin A light chain protease | inhibition, % at 10 µM | AID 588499 | 360,000 tested, 0.17% active | multiplex microsphere protease substrate cleavage, flow cytometry; further: plate controls were buffer without enzyme for full effect and enzyme alone for no effect
GDH-TPI inh: GDH-TPI coupled enzyme inhibition counter-screen | inhibition, % at 4.8 µM | AID 588335 | GDH-TPI coupled enzyme counterscreen, NADH absorbance | 360,000 tested, 1.2% active; in the data active means inhibition above about 30%;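 further: 0% = DMSO wells and 100% = wells lacking the enzyme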
BoNT-F LC inh: inhibitors of Botulinum neurotoxin F light chain protease | 360,000 tested, 0.22% active | Multiplex microsphere protease cleavage assay, flow cytometry | inhibition, % at 10 µM; in the data active means inhibition above about 35%, passing the limit was not always enough; inconclusive means no clear call, values can overlap the other calls; further: plate controls were buffer without enzyme for full effect and enzyme alone for no effect
FBA Mtb inh: Mtb fructose-bisphosphate aldolase inhibition | 360,000 tested, 2.3% active | P9WQA3 | AID 588726 | inhibition, % at 1 µM | purified M. tuberculosis FBA, fluorescence read-out; in the data active means inhibition above about 27%;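 further: 0% = vehicle and 100% = reference inhibitor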
Anthrax LF inh2: blocks Bacillus anthracis lethal factor protease. inhibition, % at 10 µM. AID 588501. multiplex microsphere protease cleavage assay, LF. 360,000 tested, 0.12% active. P15917; further: plate controls were buffer without enzyme for full effect and enzyme alone for no effect
Target sequence (P15917 whole entry, looked up): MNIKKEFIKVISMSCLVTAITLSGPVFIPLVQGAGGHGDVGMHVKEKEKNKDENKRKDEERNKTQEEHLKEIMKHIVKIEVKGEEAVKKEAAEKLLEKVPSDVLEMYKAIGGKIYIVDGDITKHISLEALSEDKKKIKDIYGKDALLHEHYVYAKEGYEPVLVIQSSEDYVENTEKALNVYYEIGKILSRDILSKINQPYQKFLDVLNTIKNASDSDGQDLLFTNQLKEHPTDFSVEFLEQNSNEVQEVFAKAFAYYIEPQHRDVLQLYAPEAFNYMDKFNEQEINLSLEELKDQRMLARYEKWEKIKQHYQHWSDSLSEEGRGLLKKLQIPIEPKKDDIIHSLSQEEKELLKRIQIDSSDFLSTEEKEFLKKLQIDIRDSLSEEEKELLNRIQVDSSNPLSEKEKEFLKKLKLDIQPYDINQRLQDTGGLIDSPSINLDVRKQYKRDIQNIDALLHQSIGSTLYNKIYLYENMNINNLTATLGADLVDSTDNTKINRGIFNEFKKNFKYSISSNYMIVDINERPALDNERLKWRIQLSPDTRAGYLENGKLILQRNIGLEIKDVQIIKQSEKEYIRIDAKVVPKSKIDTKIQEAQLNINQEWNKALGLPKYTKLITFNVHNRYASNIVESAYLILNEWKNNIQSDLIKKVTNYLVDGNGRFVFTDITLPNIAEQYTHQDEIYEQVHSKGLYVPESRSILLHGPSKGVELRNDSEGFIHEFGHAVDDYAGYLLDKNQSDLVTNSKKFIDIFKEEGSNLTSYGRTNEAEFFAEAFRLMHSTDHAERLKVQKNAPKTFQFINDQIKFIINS
BoNT-A LC CP1: blocks botulinum neurotoxin A light chain protease | shares compounds with BoNT-F LC inh | multiplex microsphere protease assay, flow cytometry | inhibition, % at 10 µM | 720 tested, 3% active | AID 602139; in the data active means inhibition above about 32%
BoNTF LC inh 1: BoNT/F light chain protease inhibition. 720 tested, under 10 active. AID 602140. shares compounds with BoNT-F LC inh. inhibition, % at 10 µM. multiplex microsphere protease cleavage assay, flow cytometry; call rule not given here
LF protease CP1: blocks anthrax lethal factor protease; shares compounds with BoNT-F LC inh; multiplex microsphere protease cleavage assay, LF; inhibition, % at 10 µM; 720 tested, under 10 active; AID 602142; call rule not given here
* = called active by the depositor. Unless noted, no stated cut-off is given here; in the data, active means inhibition above about 30%; inconclusive means no clear call, values can overlap the other calls; inactive means below that.

For CC(=O)c1ccc(OCc2cc(C(=O)N3CCN(C4CCCC4)C(=O)C3)no2)cc1 the results were Autofluor counter 6072, BoNT A protease -2, GDH-TPI inh 2, BoNT-F LC inh -4, FBA Mtb inh 2 and Anthrax LF inh2 0.
For O=C(O)c1ccc(NS(=O)(=O)c2ccc(Cl)c(C(=O)Nc3ccccc3)c2)cc1 the results were Autofluor counter 3179, BoNT A protease 0, GDH-TPI inh 4, BoNT-F LC inh inconclusive, FBA Mtb inh 1, Anthrax LF inh2 15, BoNT-A LC CP1 0, BoNTF LC inh 1 0 and LF protease CP1 1.
Screening S=c1nc(Cc2ccccc2)[nH]c2ccccc12 returned Autofluor counter 15764, BoNT A protease -12, GDH-TPI inh 8, BoNT-F LC inh 51*, FBA Mtb inh 5, Anthrax LF inh2 -8, BoNT-A LC CP1 -1, BoNTF LC inh 1 -5 and LF protease CP1 -1.
O=S(=O)(c1ccc(Cl)cc1)N1CCN(c2ccccn2)CC1 was read as Autofluor counter 3973, BoNT A protease -3, GDH-TPI inh -6, BoNT-F LC inh 48*, FBA Mtb inh -3, Anthrax LF inh2 -6, BoNT-A LC CP1 1, BoNTF LC inh 1 -4 and LF protease CP1 -6.
For COc1ccc(OC)c(-c2nc3cc4ccccc4cc3nc2-c2ccccc2)c1 the results were Autofluor counter 2721, BoNT A protease 62*, GDH-TPI inh 0, BoNT-F LC inh 17, FBA Mtb inh 2, Anthrax LF inh2 22, BoNT-A LC CP1 34*, BoNTF LC inh 1 7 and LF protease CP1 26.
For O=C(Nc1ccc(C(=O)O)cc1)/C(=C\c1ccc([N+](=O)[O-])cc1)NC(=O)c1ccco1 the results were Autofluor counter 3615, BoNT A protease 0, GDH-TPI inh 18, BoNT-F LC inh 2, FBA Mtb inh -5 and Anthrax LF inh2 1.
Cc1ccc(N(CC(=O)NCC2CCCO2)S(=O)(=O)c2ccccc2)c(C)c1 (configuration not stated) was read as Autofluor counter 3125, BoNT A protease -4, GDH-TPI inh 4, BoNT-F LC inh -9, FBA Mtb inh 4 and Anthrax LF inh2 -8.
`Cc1cc(C(=O)Nc2ccccc2)c2ccccc2n1` gave Autofluor counter 3543, BoNT A protease -1, GDH-TPI inh -3, BoNT-F LC inh 9, FBA Mtb inh -1 and Anthrax LF inh2 22.
O=C(NCCN1CCCCC1)c1ccc(=O)oc1 was read as Autofluor counter 10294, BoNT A protease 0, GDH-TPI inh 27, BoNT-F LC inh -4, FBA Mtb inh 9 and Anthrax LF inh2 0.
For COC(=O)C1CCN(C(=O)CN(C)Cc2ccc(C(C)(C)C)cc2)CC1 the results were Autofluor counter 3751, BoNT A protease 0, GDH-TPI inh -7, BoNT-F LC inh 36*, FBA Mtb inh -1, Anthrax LF inh2 3, BoNT-A LC CP1 2, BoNTF LC inh 1 2 and LF protease CP1 5.
Screening CC(=O)CSc1nnc(-c2ccc(S(=O)(=O)N3CCCC3)cc2)n1C returned Autofluor counter 3870, BoNT A protease 1, GDH-TPI inh -1, BoNT-F LC inh -10, FBA Mtb inh 5, Anthrax LF inh2 31*, BoNT-A LC CP1 1, BoNTF LC inh 1 1 and LF protease CP1 2.
For CCOc1ccccc1NC(=O)c1ccc(S(=O)(=O)N(C)C)cc1 the results were Autofluor counter inconclusive, BoNT A protease 0, GDH-TPI inh 9, BoNT-F LC inh 4, FBA Mtb inh 0, Anthrax LF inh2 39*, BoNT-A LC CP1 0, BoNTF LC inh 1 -4 and LF protease CP1 -1.
Screening COc1ccc(-c2cc3ccccc3n2CC(O)Cn2nc(C)cc2C)cc1 (configuration not stated) returned Autofluor counter 3026, BoNT A protease 152*, GDH-TPI inh 8, BoNT-F LC inh -38, FBA Mtb inh 1, Anthrax LF inh2 49*, BoNT-A LC CP1 0, BoNTF LC inh 1 -4 and LF protease CP1 -2.
Screening C#CCOCCOCCOCCNc1nc(N2CCN(C(=O)[C@H](CCC(=O)O)n3cc([C@@H](N)[C@H](C)CC)nn3)CC2)nc(N2CCN(C(=O)[C@H](CCCCN)n3cc([C@@H](N)CC(N)=O)nn3)CC2)n1 returned Autofluor counter 3615, BoNT A protease -1, GDH-TPI inh 6, BoNT-F LC inh -3, FBA Mtb inh 0 and Anthrax LF inh2 -6.
`CCc1c(C)nc(N)nc1N1N=C1SCC(=O)OC` gave Autofluor counter 4523, BoNT A protease 0, GDH-TPI inh 3, BoNT-F LC inh -7, FBA Mtb inh 3 and Anthrax LF inh2 -2.
Screening O=C(COC(=O)CNC(=O)c1ccccc1Cl)NC1CC1 returned Autofluor counter 5015, BoNT A protease -1, GDH-TPI inh 1, BoNT-F LC inh -11, FBA Mtb inh 0 and Anthrax LF inh2 -2.
For CC(C)NC(=O)[C@H]1N2C(=O)c3ccccc3C2SC1(C)C (some centres not stated) the results were Autofluor counter 3866, BoNT A protease 4, GDH-TPI inh 0, BoNT-F LC inh 36*, FBA Mtb inh 3, Anthrax LF inh2 4, BoNT-A LC CP1 0, BoNTF LC inh 1 -3 and LF protease CP1 -3.
`COc1ccc2nc(SCC(=O)NC3CCCC3)c(C)cc2c1` gave Autofluor counter 5330, BoNT A protease 1, GDH-TPI inh 0, BoNT-F LC inh -2, FBA Mtb inh 1 and Anthrax LF inh2 -3.
Screening Cc1cc(C)n(-c2nc3ccccc3nc2N2CCN(S(=O)(=O)c3ccc4ccccc4c3)CC2)n1 returned Autofluor counter 9467, BoNT A protease 34*, GDH-TPI inh -10, BoNT-F LC inh 20, FBA Mtb inh 2, Anthrax LF inh2 25, BoNT-A LC CP1 12, BoNTF LC inh 1 -3 and LF protease CP1 6.
For Cc1nn(C)cc1NC(=O)c1cc2nc(-c3ccco3)cc(C(F)(F)F)n2n1 the results were Autofluor counter 3878, BoNT A protease 1, GDH-TPI inh 24, BoNT-F LC inh -7, FBA Mtb inh 3, Anthrax LF inh2 0, BoNT-A LC CP1 -1, BoNTF LC inh 1 6 and LF protease CP1 0.
Screening S=C(Nc1ccc2nc(-c3ccccn3)c(-c3ccccn3)nc2c1)N1CCCCC1 returned Autofluor counter 2750, BoNT A protease 33*, GDH-TPI inh 8, BoNT-F LC inh 8, FBA Mtb inh 3, Anthrax LF inh2 9, BoNT-A LC CP1 3, BoNTF LC inh 1 -3 and LF protease CP1 0.
For Cc1ccccc1Cn1nc(C)c(NC(=O)c2cc3nc(-c4ccco4)cc(C(F)(F)F)n3n2)c1C the results were Autofluor counter 3240, BoNT A protease 0, GDH-TPI inh 29, BoNT-F LC inh 2, FBA Mtb inh 3, Anthrax LF inh2 4, BoNT-A LC CP1 1, BoNTF LC inh 1 -1 and LF protease CP1 -1.
CC(=O)c1ccc(NC(=O)CCS(=O)(=O)c2ccc3c(c2)n(C)c(=O)c(=O)n3C)cc1 was read as Autofluor counter 6377, BoNT A protease -1, GDH-TPI inh 3, BoNT-F LC inh -5, FBA Mtb inh -1 and Anthrax LF inh2 -4.

Screens: PubChem, several laboratories
